Measurements: PubChem BioAssay AID686978 (National Center for Advancing Translational Sciences (NCATS), 2013)
Several values for one entry are separate records, joined by “and”; a condition that tells them apart may be missing. Equal entries are not always repeated. Hit rate of the full screen: of about 420,000 compounds, about 64,000 (15%) were called active. Roughly 27% stayed inconclusive and do not appear here. Calls follow the shape of the dose curve; as a rule, active = well fitted inhibition curve with a large enough effect; inconclusive = small, poorly fitted or top-dose-only effect; inactive = flat fitted curve, though single readings scatter. The list is a sample of the results. Entries that show only a call come without a potency.
Potency is read from the fitted curve at half-maximal effect.

Assay: qHTS for Inhibitors of human tyrosyl-DNA phosphodiesterase 1 (TDP1): qHTS in cells in absence of CPT; also: nearly all actives have a fitted effect of over 55% in size
Conditions: DT40 Tdp1-/- hTDP1 cells, no CPT, ATP luminescence, 48 h; activity change, negative = growth inhibition: at 46.2 µM (top of the series)
Outline: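 Seeded 400 DT40-hTDP1 cells/well (vehicle DMSO, no 20 nM CPT); pinned compounds; ≥48 hr at 37 °C; CellTiter-Glo luminescence as viability measure.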
For `O=C(O)CCCCc1nc2ccccc2s1`, the Potency was “inactive”.
With `CC(C)(C)c1ccc(C(=O)N2CCC(c3nc(-c4ccc(S(=O)(=O)N5CCCC5)cc4)no3)CC2)cc1` the Potency was 20.6 µM (active).
In the case of `Cc1ccc(NC(=S)NC(=O)c2ccc(-c3ccccc3)cc2)cc1`, the Potency is reported as 4.61 µM (active).
For `Nc1nc(NCc2ccccc2)n(-c2ccccc2)n1`, the Potency was “inactive”.
In the case of `COc1ccc(C(CNC(=O)c2ccc(S(=O)(=O)Nc3ccccc3C)cc2)N2CCOCC2)cc1` (stereo not given), the Potency is reported as “inactive”.
With `O=C1C=C(c2cccc(Cl)c2)C[C@@H](c2ccc(F)cc2)C1` the Potency was “inactive”.
In the case of `Cc1onc(-c2ccccc2)c1C(=O)N1CCOCC1`, the Potency is reported as “inactive”.
In the case of `CN(CCN1CCOCC1)Cc1nc(-c2ccc3c(c2)OCO3)no1`, the Potency is reported as “inactive”.
With `CS(=O)(=O)Nc1cccc(-c2cncnc2Nc2ccccc2)c1` the Potency was “inactive”.
For `Cc1c(CNC2CCCCC2)c(C(=O)O)c(C)n1Cc1cccc(Cl)c1`, the Potency was “inactive”.
For `O=C(CN1C(=O)NC2(CCCCCCC2)C1=O)NCc1ccc(F)cc1`, the Potency was “inactive”.
In the case of `COc1ccc(CNC(=O)c2nnn(CC(=O)Nc3cc(C)cc(C)c3)c2N)cc1`, the Potency is reported as “inactive”.
For `Cc1ccc(NC(=O)C(C)OC(=O)C2CC3CCCC(C2)C3=O)cc1S(=O)(=O)N1CCOCC1` (stereo not given), the Potency was “inactive”.
For `COc1ccc(C(=O)OCC(=O)c2ccc(C)c(S(=O)(=O)N3CCOCC3)c2)cc1OC`, the Potency was 11.6 µM (active).
With `O=C(NC1CCCCC1)c1cc([N+](=O)[O-])ccc1N1CCOCC1` the Potency was “inactive”.
In the case of `Cc1ncoc1C(=O)NCCC(c1ccccc1)c1ccccc1`, the Potency is reported as “inactive”.
For `CCc1nc2c(=O)[nH]cnc2o1`, the Potency was “inactive”.
In the case of `Cc1ccc2[nH]c3c(=O)n(CC(=O)NC(C)C)ncc3c2c1`, the Potency is reported as “inactive”.
With `Cc1[nH]c2ccccc2c1C(=O)COC(=O)C(C)C` the Potency was “inactive”.
For `O=C(NCc1ccccc1Cl)C1CCCN1S(=O)(=O)c1ccc(F)cc1` (stereo not given), the Potency was “inactive”.
In the case of `COc1ccc(Nc2ncc(C(=O)N3CCN(c4ccccc4OC)CC3)c3ccccc23)cc1`, the Potency is reported as 25.9 µM (active) and 5.8 µM (active).
For `CC(=O)Nc1ccc(NC(=O)CC2CCCC2)cc1`, the Potency was “inactive”.
With `CCCCn1c(N)c(N(CCOC)C(=O)c2cccc(S(=O)(=O)N(C)c3ccccc3)c2)c(=O)[nH]c1=O` the Potency was “inactive”.
With `CN(Cc1ccc2nsnc2c1)Cc1nc(Cc2cccc(F)c2)no1` the Potency was “inactive”.
For `Cc1ccccc1S(=O)(=O)NC(=O)C1(C)CCN1C(=O)C1(c2ccc(Cl)cc2)CC1` (stereo not given), the Potency was “inactive”.
For `c1ccc(-c2ccc(OCCN3CCOCC3)cc2)cc1`, the Potency was “inactive”.
In the case of `COCCN1CCn2c(nc3cc(NS(C)(=O)=O)ccc32)C1`, the Potency is reported as “inactive”.
In the case of `O=C(NC1CCCC1)C(=O)c1c[nH]c2ccccc12`, the Potency is reported as “inactive”.
In the case of `C=CCN(CC=C)CCOc1ccccc1[N+](=O)[O-]`, the Potency is reported as “inactive”.
With `COc1ccc(/C=N/NC(=O)c2cccc(C(F)(F)F)c2)cc1` the Potency was “inactive”.
For `COc1cc(/C=C(/NC(=O)c2ccc(Cl)cc2Cl)C(=O)O)cc(OC)c1OC`, the Potency was “inactive”.
For `C=CCn1c(P(C)(=O)O)nc2ccccc21`, the Potency was “inactive”.
For `CCO[C@H]1OC(C(=O)N2CCOCC2)=C[C@@H](c2ccc3c(c2)OCO3)[C@@H]1CCCO`, the Potency was “inactive”.
With `Cc1n[nH]c(=O)c2c(NC(=O)COC(=O)c3ncc(Cl)c(Cl)c3Cl)oc(C)c12` the Potency was “inactive”.
With `CCN(CC)S(=O)(=O)c1ccc(N2CCCC2)c(NC(=O)c2ccc([N+](=O)[O-])o2)c1` the Potency was 23.1 µM (active).
In the case of `C/C(=N\NC(=O)Cc1ccccc1[N+](=O)[O-])c1cccnc1`, the Potency is reported as “inactive”.
In the case of `O=C(CC1(O)C(=O)N(CN2CCOCC2)c2ccccc21)c1ccccc1` (stereo not given), the Potency is reported as “inactive”.
In the case of `COc1ccc(/C=C/CN2CCN(Cc3ccc(C)cc3)C(CCO)C2)cc1` (stereo not given), the Potency is reported as “inactive”.
With `COc1ccccc1N1CCN(c2ncnc3onc(-c4cccc(Cl)c4)c23)CC1` the Potency was “inactive”.
For `COc1ccc(C(=O)Nc2ccc(NC(=O)C(C)C)nc2)cc1`, the Potency was “inactive”.
In the case of `O=C(CNC(=O)c1cccnc1)N/N=C/c1cccnc1`, the Potency is reported as “inactive”.
With `CN1CCN(C(CNS(=O)(=O)c2cccs2)c2cccnc2)CC1` (stereo not given) the Potency was “inactive”.
With `O=C(O)C1CCCN1C1=NS(=O)(=O)c2ccccc21` (stereo not given) the Potency was “inactive”.
In the case of `COc1ccc(/C(N)=N/OC(=O)CCCc2ccccc2)cc1`, the Potency is reported as “inactive”.
With `COC(=O)c1ccc2nc(-c3ccc(Cl)cc3)c(Cc3cccc(F)c3)n2c1` the Potency was 23.1 µM (active).
In the case of `CC(C)CCN1CCN=C1N(C)C`, the Potency is reported as “inactive”.
For `Cc1ccc2cc(CN(c3ccc(C)c(C)c3)S(C)(=O)=O)c(=O)[nH]c2c1`, the Potency was “inactive”.
With `CCN(CC)C(=O)c1ccc(O)c(OC)c1` the Potency was “inactive”.
For `COc1cccc(/C(C)=N/Nc2ncc(Cl)cc2Cl)c1`, the Potency was “inactive”.
For `CCc1ccc(NC(=O)CCNS(=O)(=O)c2cccs2)cc1`, the Potency was “inactive”.
With `CCOc1ccc(S(=O)(=O)N2CCCCC2)cc1NC(=O)CN1CCCC1c1cccs1` (stereo not given) the Potency was 2.06 µM (active).
In the case of `CCN(CC(=O)NC(C)C)C(=O)CCNC(=O)c1ccc(Cl)cc1`, the Potency is reported as “inactive”.
With `O=C(COc1coc(CN2CCN(c3ccccc3)CC2)cc1=O)N1CCc2ccccc21` the Potency was “inactive”.
For `Clc1ccccc1CSc1nnc(-c2ccco2)c(-c2ccco2)n1`, the Potency was “inactive”.
For `O=C(CNC(=O)c1cccs1)N/N=C/c1cccc(Br)c1`, the Potency was “inactive”.
For `Cc1ccccc1OCC(=O)N(Cc1cccc(F)c1)C1CCS(=O)(=O)C1` (stereo not given), the Potency was “inactive”.
With `COc1ccc(CC(=O)Nc2nc(-c3ccc(F)c(F)c3)cs2)cc1OC` the Potency was 6.51 µM (active).
In the case of `CCN(CC(=O)Nc1c(F)cccc1F)C(=O)CN1c2cccc3cccc(c23)S1(=O)=O`, the Potency is reported as “inactive”.
In the case of `CCN(CC(=O)NCc1ccc(Cl)cc1)C(=O)c1c(C)noc1C`, the Potency is reported as “inactive”.
In the case of `CCCC(=O)N(CCN1CCOCC1)c1nc2ccc(OCC)cc2s1`, the Potency is reported as “inactive”.
With `COc1ccccc1NC(=O)COC(=O)Cc1ccc(S(=O)(=O)N2CCCCC2)s1` the Potency was “inactive”.
With `Cc1nn(CC(=O)Nc2ccc(C#N)cc2)c(C)c1[N+](=O)[O-]` the Potency was “inactive”.
With `COc1ccc(-c2nc3cc([N+](=O)[O-])ccc3o2)cc1OC` the Potency was “inactive”.
For `O=C(NCCCn1ccnc1)c1cc(Br)c(Br)s1`, the Potency was “inactive”.
With `N#Cc1c(NC(=O)CCCl)sc2c1CCCCC2` the Potency was 18.4 µM (active).
In the case of `COc1cc(CNCc2ccc(OC)c3ccccc23)cc(OC)c1OC`, the Potency is reported as 11.6 µM (active).
With `Cc1cc(C)cc(Oc2nc3c(C)cccn3c(=O)c2/C=C(\C#N)C(=O)NC2CCS(=O)(=O)C2)c1` (stereo not given) the Potency was 13 µM (active).
With `Cc1ccc(S(=O)(=O)N2CCN(C(=O)COC(=O)/C=C/c3cccc(Cl)c3)CC2)c(C)c1` the Potency was 23.1 µM (active).
In the case of `NS(=O)(=O)c1ccc(CNC(=O)c2cccc(S(=O)(=O)N3CCc4ccccc43)c2)cc1`, the Potency is reported as 9.2 µM (active).
For `COc1ccc(OC)c2sc(N3CCN(C(=O)C4COc5ccccc5O4)CC3)nc12` (stereo not given), the Potency was 16.4 µM (active).
For `CCN(CC)CCNC(=O)c1ccc(NS(=O)(=O)c2ccc3c(c2)OCCO3)cc1`, the Potency was “inactive”.
With `Cc1cc(N=CC2=C(O)CCCC2=O)no1` the Potency was “inactive”.
With `COc1ccccc1C(=O)Nc1ccnn1C1CCN(C(=O)C(C)(C)C)CC1` the Potency was “inactive”.
With `C/C=C/C(=O)OCC(=O)Nc1ccc(F)cc1Cl` the Potency was “inactive”.
In the case of `CCCCN1C(=S)NC[C@@H]1C(C)CC` (stereo not given in full), the Potency is reported as “inactive”.
With `Cc1ccc(S(=O)(=O)N(CCCN(C)C)Cc2ccc3c(c2)OCO3)cc1` the Potency was “inactive”.
In the case of `Cc1ccsc1/C=N/NC(=O)Cc1cc(=O)[nH][nH]1`, the Potency is reported as “inactive”.
With `CCOC(=O)c1ccc(NC(=O)Cn2cnc3cc(C)c(C)cc32)cc1` the Potency was 0.517 µM (active).
With `CCCCCNC(=O)C1C(=O)Nc2ccccc2C(=O)N1C(C)(C)C` (stereo not given) the Potency was “inactive”.
With `Cc1c(CCC(=O)O)c(=O)oc2cc3occ(-c4ccccc4)c3cc12` the Potency was “inactive”.
For `N#Cc1cccc(-c2nc3cnc(N4CCNCC4)nc3n(C3CC3)c2=O)c1`, the Potency was 3.66 µM (active).
With `O=C(O)C#Cc1cccc2ccccc12` the Potency was “inactive”.
For `COC(=O)c1ccc(Cc2ccccc2)o1`, the Potency was “inactive”.
For `Cc1c(/C=N\NC(=O)c2cc3ccccc3o2)c2ccccc2n1C`, the Potency was 3.66 µM (active).
With `CCOC(=O)c1c(C)[nH]c(C)c1S(=O)(=O)NCC(=O)NCc1cccc(C)c1` the Potency was “inactive”.
For `COc1ccc(-c2nnc3n2CCCCC3)cc1`, the Potency was “inactive”.
In the case of `CCOC(=O)c1sc(=S)n2c1[nH]c(=O)c1ccc(C(=O)OC)cc12`, the Potency is reported as 5.8 µM (active).
For `CCCc1c2oc(C(=O)O)cc(=O)c2cc2c(=O)cc(C(=O)O)n(CC)c12`, the Potency was “inactive”.
For `COc1cccc(/C=C2\C=C(c3ccc(C)cc3)OC2=O)c1OC(C)=O`, the Potency was “inactive”.
In the case of `Cc1nnc(C)n1/N=C/c1ccc(C(C)C)cc1`, the Potency is reported as “inactive”.
For `COC(=O)c1noc(C)c1-c1ccnn1C(=O)c1ccc(Cl)cc1`, the Potency was “inactive”.
With `CCOc1cc(/C=N/O)ccc1OCc1ccccc1F` the Potency was “inactive”.
With `COCOc1cccc(CN2CCC(C)(Oc3ccc(SC)cc3)C2)c1` (stereo not given) the Potency was 10.3 µM (active).
In the case of `CC1(C(=O)NS(=O)(=O)c2ccccc2)CCN1C(=O)C1CCCCC1` (stereo not given), the Potency is reported as “inactive”.
For `COc1ccccc1CNc1ncncc1-c1cccc(NS(C)(=O)=O)c1`, the Potency was “inactive”.
In the case of `Cc1ccc(S(=O)(=O)NCCSc2ccccc2)cc1[N+](=O)[O-]`, the Potency is reported as “inactive”.
In the case of `COc1ccc(Br)cc1/C=N/NC(=O)c1cccc(S(=O)(=O)N2CCOCC2)c1`, the Potency is reported as “inactive”.
For `Cc1ccc(N(Cc2cc3ccccc3[nH]c2=O)C(=O)c2cccs2)cc1`, the Potency was 14.6 µM (active).
With `COc1cc(/C=C/C2=CC(C)(C)NC(=S)N2)cc(OC)c1OC` the Potency was “inactive”.
For `CN(C(=O)CSc1nnc(-c2ccc(C(C)(C)C)cc2)n1C)C1CCS(=O)(=O)C1` (stereo not given), the Potency was “inactive”.
In the case of `CN(CC(=O)Nc1ccc(Cl)cc1)C(=O)CNC(=O)c1ccc2ccccc2c1`, the Potency is reported as “inactive”.
With `COc1ccc(CN2C(=O)CN=C2Nc2ccc(C)cc2C)cc1` the Potency was “inactive”.
For `COc1ccc(OC)c(C(=O)CSc2nnc(-c3cccs3)o2)c1`, the Potency was “inactive”.
With `CNc1ccc(NC(C)=O)cc1[N+](=O)[O-]` the Potency was “inactive”.
For `Cc1ccccc1NC(=O)Cc1nc(COC(=O)c2ccc(C(F)(F)F)cc2)cs1`, the Potency was “inactive”.
